These results are taken from PubChem BioAssay.

Molecules are shown by their SMILES. Active and inactive are the calls of the source.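 The calls were made as follows, unless noted: active = inhibition at or above 50% at 10 µM; inactive = inhibition below 50%.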

Assay [1] is described as follows: inhibitors of TNFa-induced NFkB p65 translocation, primary screen, imaging, HUVEC, MLSMR starter and 10KST1 sets (AID 438;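 active = inhibition above 20% together with a positive visual image hit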;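 also: compound added about 3h40 before a 20 min TNFalpha stimulation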;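 as to inhibition: signal is the nuclear over cytoplasmic p65 intensity ratio per well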). The conditions noted are these: HUVEC TNFa-induced p65 nuclear translocation; cell count: measured here: nuclei count (cytotoxicity indicator), at 2.08 µM; inhibition: at 2 µM, stronger effect = higher value, 0% TNFa-plus-vehicle, 100% no-TNFa wells.
A short description of assay [2]: reduction of polyQ htt aggregates in cells – imaging, exon1htt(103Q)mCFP cells, high-content imaging, primary screen (AID 483;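 active = visual image review flags a hit and inhibition of aggregation exceeds 20%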;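 also: compound exposure lasted 3 days before fixation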;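 as to nuclei count: percent of the per-plate median nuclei count of sample wells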). The conditions noted are these: exon1htt(103Q)mCFP cell line, aggregate imaging, at 2 µM; inhibition of aggregation: stronger effect = higher value; nuclei count: measured here: cell count, toxicity.
A short description of assay [3]: endothelial E-selectin expression blockers – imaging, HUVEC, immunofluorescence, MLSMR starter and 10KST1 sets, primary screen (AID 487;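 active = visually confirmed hit in the image check and inhibition above 20%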;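 as to inhibition: signal is fraction of cell area covered by stained E-selectin grains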;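 as to nuclei count: 100% = median nuclei count of all wells on the same plate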). The note with it: HUVEC TNFalpha-induced E-selectin immunofluorescence imaging, at 2 µM; inhibition: stronger effect = higher value; nuclei count: measured here: cell number, toxicity.
Assay [4] addresses Voltage-gated potassium channel subunit beta-2 (Rattus norvegicus) (UniProt P62483). Nature of the assay: inhibitors of rat Kvbeta2 reductase activity – biochemical, NADPH fluorescence, primary screen (AID 622;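 active = fluorescence slope higher than the sample average by over 3 SD, cut at about -0.22 in these data, passing the limit was not always enough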;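 also: slope of raw intensity against log time taken from 70 to 1610 s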). The conditions noted are these: recombinant KvBeta, 4-cyanobenzaldehyde reduction, at 10 µM, stronger effect = higher value.
The target is the same in assay [5]. Nature of the assay: enhancers of rat Kvbeta2 NADPH turnover – biochemical, NADPH fluorescence, primary screen (AID 623;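 active = NADPH fluorescence slope more negative than the mean of all samples by about 3 SD, 99.7% confidence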;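 also: fluorescence intensity change per second fitted from 20 to 320 s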). The conditions noted are these: Recombinant KvBeta, NADPH fluorescence decrease slope, 10 min; at 10 µM; stronger effect = lower value.
Assay [6] concerns the target Alpha-2C adrenergic receptor (Homo sapiens) (UniProt P18825). The experiment in a line: compounds altering alpha2C-coupled GIRK flux – cell-based, HEK293 alpha2C/GIRK1/2, thallium flux, primary screen (AID 624;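 active = fluorescence slope after compound addition differing from the mean of all screened samples at 99.7% confidence, in either direction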;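 also: slope of fluorescence ratio to pre-addition baseline per second over 15 to 24 s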). The note with it: thallium flux BTC fluorescence, at 10 µM, actives lie on both sides.
The nature of assay [7]: blockers of RIG-like receptor reporter activation – cell-based, Sendai virus stimulus, luciferase, 10K MLSCN set, TLR/RLR signaling modifier project, primary screen (AID 602276).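 Also: firefly luciferase from ISG56 promoter only with Renilla not read in this screen; 0% = Sendai virus plus DMSO and 100% = medium plus DMSO without virus.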 The note with it: HEK293 RL24 IRF3 luciferase reporter, at 10 µM, stronger effect = higher value. On the technique in general: A reporter such as luciferase makes a cellular process visible.
The nature of assay [8]: TLR3 IRF3 reporter activation blockers – cell-based, poly I:C stimulus, luciferase, 10K MLSCN set, primary screen (AID 602277;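 active = inhibition of the reporter signal at or above 50%; inactive = inhibition below 50%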). The conditions noted are these: HEK293-TLR3 RL24 IRF3 luciferase reporter, at 10 µM, stronger effect = higher value.

Alpha-2C adrenergic receptor (Homo sapiens), sequence (P18825 whole entry, looked up): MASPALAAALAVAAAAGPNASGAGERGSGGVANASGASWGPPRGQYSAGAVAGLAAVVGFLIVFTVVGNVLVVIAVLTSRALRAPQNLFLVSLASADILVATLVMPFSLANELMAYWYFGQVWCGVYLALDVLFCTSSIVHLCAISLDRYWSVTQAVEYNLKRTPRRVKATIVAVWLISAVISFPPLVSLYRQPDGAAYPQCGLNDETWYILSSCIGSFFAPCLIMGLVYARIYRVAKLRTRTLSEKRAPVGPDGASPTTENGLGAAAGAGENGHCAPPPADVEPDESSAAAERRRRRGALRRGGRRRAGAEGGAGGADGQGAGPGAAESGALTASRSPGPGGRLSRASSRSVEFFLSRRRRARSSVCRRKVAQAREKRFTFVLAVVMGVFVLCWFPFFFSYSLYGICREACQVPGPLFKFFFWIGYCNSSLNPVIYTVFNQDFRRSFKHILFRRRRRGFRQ
Voltage-gated potassium channel subunit beta-2 (Rattus norvegicus), sequence (P62483 whole entry, looked up): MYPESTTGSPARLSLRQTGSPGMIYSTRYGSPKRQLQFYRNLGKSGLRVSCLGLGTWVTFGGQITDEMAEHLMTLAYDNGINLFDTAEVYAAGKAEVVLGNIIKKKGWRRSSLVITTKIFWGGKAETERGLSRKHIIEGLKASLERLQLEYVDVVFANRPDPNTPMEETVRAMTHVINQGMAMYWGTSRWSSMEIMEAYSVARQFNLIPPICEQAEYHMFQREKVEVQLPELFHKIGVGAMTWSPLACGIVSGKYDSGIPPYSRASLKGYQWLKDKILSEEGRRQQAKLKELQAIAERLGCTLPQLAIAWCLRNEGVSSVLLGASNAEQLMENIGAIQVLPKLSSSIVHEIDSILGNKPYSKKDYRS

`CC(=O)Nc1ccc(S(=O)(=O)N(C2=NCC(C)S2)c2ccccc2)cc1` (centres undefined): the cell count in assay [1] is 594. Moreover, the inhibition (in general, the relative decrease from the control value, in per cent) in assay [1] was 5.4% (inactive); in assay [3] it was -9.1% (inactive); in assay [7], 11.6% (inactive); in assay [8], 11.1% (inactive). Further, the inhibition of aggregation in assay [2] is -4.5% (inactive). For the same compound, the nuclei count in assay [2] is 95.5%; in assay [3] it was 109%. Further, the fluorescence slope in assay [4] is -0.496 (inactive). Besides, the NADPH fluorescence slope in assay [5] is -1.6e-05 (inactive). For the same compound, in assay [6], the slope is 0.00617 (inactive).

As to `COc1ccc(CC(=O)N2CCOCC2)cc1OC`, in assay [1], the cell count was determined as 383. Further, the inhibition in assay [1] was -0.8% (inactive); in assay [3], -53.3% (inactive); in assay [7], 15.7% (inactive); in assay [8], 26.1% (inactive). Further, in assay [2], the inhibition of aggregation is 4.3% (inactive). The nuclei count stood at 106% in assay [2] and 111% in assay [3]. In addition, in assay [4], the fluorescence slope is -0.428 (inactive). Further, the NADPH fluorescence slope in assay [5] was -5.5e-05 (inactive). In assay [6], the slope was 0.00535 (inactive).

On to `CC1CCC(NC(=O)C2CCN(c3cnccn3)CC2)CC1` (centres undefined), for which the cell count in assay [1] stood at 579. Also, the inhibition was -52% (inactive) in assay [1], -108% (inactive) in assay [3], -0.638% (inactive) in assay [7] and -2.17% (inactive) in assay [8]. Moreover, the inhibition of aggregation in assay [2] was -0.6% (inactive). For the same compound, the values for the nuclei count in assay [2] and in assay [3] were 102% and 116%, respectively. For the same compound, the fluorescence slope in assay [4] is -0.575 (inactive). Further, the NADPH fluorescence slope in assay [5] was -6.7e-05 (inactive). The slope in assay [6] is 0.00693 (inactive).

For `CCOC(=O)c1cccc(NC(=O)C2CCN(S(=O)(=O)c3cccs3)CC2)c1`, the cell count in assay [1] is 369. The inhibition was -5.7% (inactive) in assay [1], -45.4% (inactive) in assay [3], 3.96% (inactive) in assay [7] and 5.8% (inactive) in assay [8]. Further, the inhibition of aggregation in assay [2] is 3.6% (inactive). Besides, the nuclei count in assay [2] worked out at 90.7%; in assay [3], 128%. The fluorescence slope in assay [4] was -0.634 (inactive). For the same compound, the NADPH fluorescence slope in assay [5] was -3.5e-05 (inactive). Besides, in assay [6], the slope is 0.00624 (inactive).

On to `CCn1cc(C2=NOC(C(=O)Nc3c(C)nn(Cc4ccc(F)cc4)c3C)C2)c(C)n1` (centres undefined), for which, in assay [1], the cell count was determined as 766. In addition, the inhibition in assay [1] is -12.2% (inactive); in assay [3], -34.2% (inactive); in assay [7] it was 12.3% (inactive); in assay [8], 11.4% (inactive). Also, the inhibition of aggregation in assay [2] is -18.1% (inactive). Also, the nuclei count in assay [2] amounted to 105%; in assay [3], 94.7%. In addition, in assay [4], the fluorescence slope was -0.581 (inactive). Moreover, the NADPH fluorescence slope in assay [5] was -2.9e-05 (inactive). Also, the slope in assay [6] was 0.00617 (inactive).

Turning to `O=C1NC(c2ccco2)Nc2ccccc21` (centres undefined), the cell count in assay [1] came to 694. Further, the inhibition in assay [1] was -50% (inactive); in assay [3] it was -84.8% (inactive); in assay [7] it was -17.2% (inactive); in assay [8], 99.3% (active). The inhibition of aggregation in assay [2] was -23.8% (inactive). In addition, the results for the nuclei count in assay [2] and in assay [3] were 102% and 107%, respectively. In assay [4], the fluorescence slope was -0.344 (inactive). The NADPH fluorescence slope in assay [5] was 1.4e-05 (inactive). Besides, the slope in assay [6] was 0.00562 (inactive).

Take `CC1=C/C(=C/N(C)c2ccccc2)C(=O)S1`: the cell count in assay [1] stood at 582. The inhibition is -3.5% (inactive) in assay [1], 31.4% (inactive) in assay [3], -17.2% (inactive) in assay [7] and -17% (inactive) in assay [8]. In assay [2], the inhibition of aggregation was -10.1% (inactive). Also, the results for the nuclei count in assay [2] and in assay [3] were 97.7% and 88.1%, respectively. Also, the fluorescence slope in assay [4] is -0.61 (inactive). Besides, in assay [5], the NADPH fluorescence slope was 1.5e-05 (inactive). In addition, the slope in assay [6] is 0.0049 (inactive).

In the case of `CCOC(=O)N1CCN(Cc2nc3c(c(=O)n(C)c(=O)n3C)n2Cc2ccc(F)cc2)CC1`, in assay [1], the cell count stood at 697. Also, the inhibition in assay [1] was 0.3% (inactive); in assay [3], -23.4% (inactive); in assay [7], 16.7% (inactive); in assay [8] it was 39.9% (inactive). In addition, the inhibition of aggregation in assay [2] is -1.6% (inactive). In addition, the results for the nuclei count in assay [2] and in assay [3] were 91.7% and 123%, respectively. Moreover, in assay [4], the fluorescence slope was -0.557 (inactive). Also, the NADPH fluorescence slope in assay [5] was -3.3e-05 (inactive). Further, in assay [6], the slope is 0.00745 (inactive).

On to `O=C(c1ccc2ccccc2n1)N1CCN(c2ccccc2)CC1`, for which the cell count in assay [1] stood at 874. In addition, the inhibition was 0% (inactive) in assay [1], -78.3% (inactive) in assay [3], -18.5% (inactive) in assay [7] and -4.71% (inactive) in assay [8]. In addition, the inhibition of aggregation in assay [2] was -15% (inactive). For the same compound, the nuclei count was determined as 107% in assay [2] and 142% in assay [3]. Besides, in assay [4], the fluorescence slope is -0.476 (inactive). In assay [5], the NADPH fluorescence slope is 9.7e-06 (inactive). Moreover, the slope in assay [6] was 0.00614 (inactive).

On to `NS(=O)(=O)c1ccc(NC(=O)N[C@@H](Cc2ccccc2)C(=O)O)cc1`, for which, in assay [1], the cell count was 292. In addition, the inhibition was -0.8% (inactive) in assay [1], 16.6% (inactive) in assay [3], 10.6% (inactive) in assay [7] and 16.6% (inactive) in assay [8]. Also, the inhibition of aggregation in assay [2] was 5.2% (inactive). For the same compound, the nuclei count in assay [2] was 104%; in assay [3], 99.7%. Besides, in assay [4], the fluorescence slope is -0.485 (inactive). For the same compound, the NADPH fluorescence slope in assay [5] was -4.3e-05 (inactive). Further, the slope in assay [6] was 0.00476 (inactive).

As to `COc1ccc(NC(=O)C2Cc3ccccc3C(=O)O2)cc1` (centres undefined), the cell count in assay [1] turned out to be 642. Also, the inhibition in assay [1] was 0.3% (inactive); in assay [3], -19.3% (inactive); in assay [7] it was -11.7% (inactive); in assay [8], -23.5% (inactive). Further, the inhibition of aggregation in assay [2] is 15.6% (inactive). Further, the nuclei count stood at 105% in assay [2] and 120% in assay [3]. Further, the fluorescence slope in assay [4] was -0.427 (inactive). For the same compound, the NADPH fluorescence slope in assay [5] was -6e-05 (inactive). In assay [6], the slope is 0.00562 (inactive).

Regarding `N#CCCN(Cc1cccnc1)C(=O)Nc1ccc(Cl)c(Cl)c1`, the cell count in assay [1] stood at 398. Further, the inhibition in assay [1] is 3.1% (inactive); in assay [3], -20.5% (inactive); in assay [7], 15.4% (inactive); in assay [8], 29.1% (inactive). Besides, in assay [2], the inhibition of aggregation is -31.1% (inactive). The figures for the nuclei count in assay [2] and in assay [3] were 109% and 99.6%, respectively. Besides, the fluorescence slope in assay [4] is -0.449 (inactive). The NADPH fluorescence slope in assay [5] is 5.4e-05 (inactive). The slope in assay [6] was 0.0054 (inactive).

Regarding `CCOC(=O)NC(=O)CSc1nnnn1-c1ccc(Cl)cc1`, the cell count in assay [1] turned out to be 394. The inhibition in assay [1] is 10% (inactive); in assay [3] it was -90.3% (inactive); in assay [7] it was 4.73% (inactive); in assay [8], 15.2% (inactive). The inhibition of aggregation in assay [2] is 2.2% (inactive). Moreover, the nuclei count was 83.5% in assay [2] and 110% in assay [3]. In assay [4], the fluorescence slope was -0.297 (inactive). The NADPH fluorescence slope in assay [5] is 4.2e-05 (inactive). In assay [6], the slope is 0.00637 (inactive).

As to `CC(=O)c1ccc(NC(=O)c2cc(CC(C)C)on2)cc1`, in assay [1], the cell count turned out to be 572. The inhibition in assay [1] was -2.3% (inactive); in assay [3] it was -3% (inactive); in assay [7], -32.2% (inactive); in assay [8], -78% (inactive). Besides, the inhibition of aggregation in assay [2] was 23.3% (inactive). Also, the nuclei count in assay [2] amounted to 97.8%; in assay [3] it was 104%. In addition, the fluorescence slope in assay [4] is -0.606 (inactive). In addition, the NADPH fluorescence slope in assay [5] was -2.3e-06 (inactive). In assay [6], the slope was 0.00654 (inactive).
